According to PubChem BioAssay AID2590 (National Center for Advancing Translational Sciences (NCATS), 2010):
Several values for one entry are separate records, joined by “and”; a condition that tells them apart may be missing. Equal entries are not always repeated. Records with an inconclusive call do not appear. Activity calls are given as the source filed them. Calls follow the shape of the dose curve; as a rule, active = well fitted curve in the direction sought with a large enough effect; inconclusive = small, poorly fitted or top-dose-only effect, or another doubt; inactive = no such curve, though single readings can be large or run the other way.

target: Lysosomal acid glucosylceramidase (Homo sapiens) (UniProt P04062); experiment: qHTS Assay for Inhibitors and Activators of N370S glucocerebrosidase as a Potential Chaperone Treatment of Gaucher Disease: Primary Screen Confirmation; details: N370S glucocerebrosidase enzyme activity, fluorogenic substrate; series mostly up to 54 µM; activity change, negative = inhibition: at the top concentration;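 as to Potency: enzyme source is Gaucher patient spleen homogenate not purified recombinant protein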;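 as to activity change, negative = inhibition: 0% = enzyme with DMSO and -100% = no enzyme basal signal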
Summary of the method: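 Patient-spleen homogenate carrying N370S GC (27 ug) in pH 5.0 citrate buffer with 0.01% Tween-20, 1 mM 4-methylumbelliferyl-beta-glucoside, 40 min at 37C; fluorescence 365/440 nm after NaOH/glycine stop; AC50 from Hill fits.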
Potency is read from the fitted curve at half-maximal effect.

Sequence of Lysosomal acid glucosylceramidase (Homo sapiens) (P04062 whole entry N409S): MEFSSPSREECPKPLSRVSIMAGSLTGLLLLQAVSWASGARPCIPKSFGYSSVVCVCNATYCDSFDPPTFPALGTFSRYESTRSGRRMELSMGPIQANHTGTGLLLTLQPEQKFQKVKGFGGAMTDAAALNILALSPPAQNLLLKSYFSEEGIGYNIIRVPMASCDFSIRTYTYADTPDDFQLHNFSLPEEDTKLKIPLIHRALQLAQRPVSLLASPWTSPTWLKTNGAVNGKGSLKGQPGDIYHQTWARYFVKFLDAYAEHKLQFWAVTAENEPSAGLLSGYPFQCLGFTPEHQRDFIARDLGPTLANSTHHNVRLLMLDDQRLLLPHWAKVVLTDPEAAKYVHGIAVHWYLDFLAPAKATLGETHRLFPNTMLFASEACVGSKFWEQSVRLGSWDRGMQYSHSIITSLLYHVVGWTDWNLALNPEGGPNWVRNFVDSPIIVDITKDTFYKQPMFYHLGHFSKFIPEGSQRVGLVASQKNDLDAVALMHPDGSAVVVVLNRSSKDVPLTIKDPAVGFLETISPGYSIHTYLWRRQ

SMILES | Potency | activity change, negative = inhibition
Cc1cc2[nH]c(=O)c(=O)[nH]c2cc1S(=O)(=O)N1CCN(c2cccc(C)c2C)CC1 | 4.11 µM (active) | –
COc1cccc(NC(=O)CSc2nc3c(sc4ccccc43)c(=O)n2CCCN2CCCC2)c1 | – | -26.5% (inactive)
Cc1cc(C)nc(NC(=O)Cc2ccc(Cl)cc2)c1 | – | -22.5% (inactive)
CC(C)S(=O)(=O)N1CCN(c2nc(-c3cccs3)nc3ccccc23)CC1 | 5.07 µM (active) | –
Cc1ccccc1NC(=O)Nc1ccccn1 | – | 2.43% (inactive)
c1ccc(CNc2nc(-c3ccccc3)nc3ccccc23)cc1 | 10.1 µM (active) | –
S=C(NCCCN(Cc1ccc(Cl)c(Cl)c1)c1ccc(Br)cn1)NCCc1cnc[nH]1 | 18.3 µM (active) | –
CN(CCN(C)c1nc(-c2cccs2)nc2ccccc12)C(=O)OC(C)(C)C | 5.8 µM (active) | –
N#C/C(=C\c1c(Oc2ccccc2Cl)nc2ccccn2c1=O)C(=O)NC1CCS(=O)(=O)C1 (centres undefined) | – | 1.08% (inactive)
CC(C)C(C)NC(=O)CSc1nc2scc(-c3ccco3)c2c(=O)n1-c1ccccc1 (centres undefined) | – | 6.41% (inactive)
COc1ccc(S(=O)(=O)N2CCN(c3nc(-c4ccccc4)nc4ccccc34)CC2)cc1 | 3.66 µM (active) | –
O=S(=O)(c1ccc(Br)cc1)N1CCN(c2nc(-c3cccs3)nc3ccccc23)CC1 | 1.3 µM (active) | –
CCOc1ccc(N(CC(=O)NC2CCCCCC2)S(=O)(=O)c2c(C)[nH]c(=O)[nH]c2=O)cc1 | 7.94 µM (active) | –
NCCCN(Cc1ccc(Cl)c(Cl)c1)c1ccc(Br)cn1 | 18.3 µM (active) | –
Cc1ccc(S(=O)(=O)N(C)CCCN(C)c2nc(-c3cccs3)nc3ccccc23)cc1 | 2.53 µM (active) | –
O=S(=O)(c1ccc2c(c1)OCO2)N1CCN(c2nc(-c3cccs3)nc3ccccc23)CC1 | 0.291 µM (active) | –
Cc1ccc(S(=O)(=O)N2CCN(c3nc(-c4cscn4)nc4ccccc34)CC2)cc1 | 4.11 µM (active) | –
CC(=O)N1CCN(C(=O)c2cc(-c3ccc(Cl)s3)nc3ccccc23)CC1 | – | -3.72% (inactive)
CC(C)(C)C(=O)OCCNc1nc(-c2ccccc2)nc2ccccc12 | 1.42 µM (active) | –
O=S(=O)(c1ccccc1Cl)N1CCN(c2nc(-c3cccs3)nc3ccccc23)CC1 | 1.16 µM (active) and 259 nM (active) | –
Cc1cc(NC(=O)CCS(=O)(=O)c2ccc3c(c2)NC(=O)C(C)S3)ccc1Br (centres undefined) | 6.51 µM (active) | –
N#Cc1cccc(S(=O)(=O)N2CCN(c3nc(-c4cccs4)nc4ccccc34)CC2)c1 | 2.01 µM (active) | –
CN1CCN(CCCNC(=O)c2ccc(/C=C3\Oc4ccccc4N(Cc4ccccc4F)C3=O)cc2)CC1 | – | -18.7% (inactive)
Cc1cccc(NC(=O)Nc2cccc(C#N)c2)n1 | – | -2.1% (inactive)
O=S(=O)(c1ccc(F)cc1)N1CCN(c2nc(-c3cccs3)nc3ccccc23)CC1 | 1.27 µM (active) and 713 nM (active) | –
COc1ccc(NC(=O)Nc2cccc(C)n2)c(OC)c1 | – | 18.6% (inactive)
Cc1ccc(S(=O)(=O)N2CCN(c3nc(-c4cccs4)nc4ccccc34)CC2)c(C)c1 | 0.291 µM (active) | –
CCOCCCNc1nc(-c2ccccc2)nc2ccccc12 | 10.1 µM (active) | –
O=C(NCCCc1cnc[nH]1)NCCCN(Cc1ccc(Cl)c(Cl)c1)c1ccc(Br)cn1 | 1.03 µM (active) | –
